Source: PubChem BioAssay (National Center for Advancing Translational Sciences (NCATS))
Rows were chosen to be rich in hits. Some 6.1% of all compounds tested hit in one or more screens of this group.
D1 agonist: agonists of human D1 dopamine receptor; P21728; HEK293 T-REx D1 cells, calcium flux, agonist mode; activation, % at 2 µM; actives 1% (n = 360,000); AID 504660; in the data active means activation above about 30%
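Inducible HEK293 T-REx D1 cells, force-coupled to calcium signalling, were plated at 4000 cells/well with tetracycline and held overnight at 30 C. After no-wash calcium dye loading, compound-evoked calcium rise over 180 s flagged agonists.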
D1 antag: blocks dopamine activation of the human D1 receptor; P21728; HEK293 TREx D1 cells, calcium flux, dopamine EC80; hits give low values; activity change, negative = inhibition, % at 10 µM; actives 3.2% (n = 360,000); AID 504652; in the data active means activity change below about -30%
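Antagonism measured as reduced calcium response to an EC80 dopamine addition following 180 s compound pre-read; cells were inducible HEK293 Trex D1 plated overnight at 30 C, read kinetically at 1 cycle/sec.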
D1 PAM: human D1 dopamine receptor positive modulation | P21728 | HEK293 TREx D1 cells, calcium flux, dopamine EC20 potentiation | potentiation, % at 10 µM | actives 0.036% (n = 360,000); in the data active means potentiation above about 30%
D3 antag: blocks the human D3 dopamine receptor. D3R cells, DiscoveRx beta-arrestin luminescence, antagonist mode; hits give low values. max response, negative = inhibition, %. actives 2.5% (n = 360,000). AID 652054; in the data active means max response below about -50%; inconclusive means no clear call, values can overlap the other calls
Target sequence (P35462 whole entry, looked up): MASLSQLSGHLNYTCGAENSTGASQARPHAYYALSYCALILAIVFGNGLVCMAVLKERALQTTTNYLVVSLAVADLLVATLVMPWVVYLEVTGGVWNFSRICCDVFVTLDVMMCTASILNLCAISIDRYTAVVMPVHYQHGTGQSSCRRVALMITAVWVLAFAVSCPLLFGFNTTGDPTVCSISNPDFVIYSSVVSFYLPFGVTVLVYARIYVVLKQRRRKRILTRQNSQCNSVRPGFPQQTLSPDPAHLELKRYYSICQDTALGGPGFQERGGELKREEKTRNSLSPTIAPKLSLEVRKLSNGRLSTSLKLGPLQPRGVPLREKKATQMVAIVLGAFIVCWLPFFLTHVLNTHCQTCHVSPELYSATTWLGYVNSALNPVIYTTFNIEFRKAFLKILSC
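Cells expressing the human receptor were seeded at 1500 cells/well, incubated overnight at 37 degrees C in 5% CO2, then exposed to library compounds with dopamine controls for 90 minutes at 37 degrees C before luminescent detection.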
DRD3 agonist: activates the human D3 dopamine receptor; P35462; D3R DiscoveRx beta-arrestin cells, luminescence, 90 min; max activation, %; actives 0.58% (n = 410,000); in the data active means max activation above about 30%
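Agonist mode: compounds and dopamine controls were applied to plated cells for 90 min at 37 degrees C after an overnight attachment at 1500 cells/well. Luminescent read-out followed 30 - 60 minutes at room temperature with DiscoveRx detection reagent.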
A number is an active result; ! = repeats disagree.

How did COc1ccc(CNC(=O)c2sc3nc4n(c(=O)c3c2C)CCCC4)cc1 do in these assays?
D1 agonist: 71; D1 antag: inactive; D1 PAM: inactive; DRD3 agonist: inactive

What do the screens show for `CC(=O)c1ccc(NC(=O)C(Cc2ccccc2)NS(=O)(=O)c2ccc3c(c2)CCC(=O)N3)cc1` (stereo unspecified)?
D1 agonist: inactive; D1 antag: inactive; D1 PAM: inactive; DRD3 agonist: inactive

Results for CCOc1ccc(/C=N/OCC(=O)NC(c2ccccc2)c2ccccc2)cc1 ?
D1 agonist: 33; D1 antag: inactive; D1 PAM: inactive; D3 antag: inactive; DRD3 agonist: inactive

Results for O=C(Nc1cccc(C(F)(F)F)c1)N1CC2CCCN2c2ccccc21 (stereo unspecified) ?
D1 agonist: inactive; D1 antag: inactive; D1 PAM: inactive; DRD3 agonist: inactive

Results for Cc1cccc(C(=O)NCC2CCCO2)c1 (stereo unspecified) ?
D1 agonist: inactive; D1 antag: inactive; D1 PAM: inactive; D3 antag: -53.7; DRD3 agonist: inactive

What do the screens show for `Fc1ccc(CNCCCSc2nnnn2-c2ccccc2)cc1`?
D1 agonist: 161.3; D1 antag: -43.1; D1 PAM: inactive; DRD3 agonist: inactive

What do the screens show for `Oc1ccccc1C(=S)N1CCN(c2cccc(Cl)c2)CC1`?
D1 agonist: inactive; D1 antag: -39.2; D1 PAM: inactive; D3 antag: inactive; DRD3 agonist: inactive

How did O=C(COC(=O)c1cccc(S(=O)(=O)N2CCc3ccccc32)c1)Nc1ncc(C(F)(F)F)cc1Cl do in these assays?
D1 agonist: inactive; D1 antag: inactive; D1 PAM: inactive; D3 antag: -57; DRD3 agonist: inactive

How did CCO[C@@H]1OC(C(=O)N2CCN(Cc3ccc4c(c3)OCO4)CC2)=C[C@H](c2ccc(C(F)(F)F)cc2)[C@H]1CCCO do in these assays?
D1 agonist: inactive; D1 antag: inactive; D1 PAM: inactive; D3 antag: inactive; DRD3 agonist: inactive

Results for Cc1ccc2nc(-c3ccncc3)c(Nc3ccccc3C)n2c1 ?
D1 agonist: inactive; D1 antag: inactive; D1 PAM: inactive; DRD3 agonist: inactive

Results for CCCC(=O)Nc1nnc(SCc2cc(=O)c3cc(C)ccc3[nH]2)s1 ?
D1 agonist: inactive; D1 antag: inactive; D1 PAM: inactive; DRD3 agonist: inactive

How did N[C@@H](Cc1ccc(O)cc1)c1nnc([C@H](CCC(=O)O)NC(=O)C2CCNCC2)o1 do in these assays?
D1 agonist: inactive; D1 antag: -41; D1 PAM: inactive; D3 antag: inactive; DRD3 agonist: inactive

How did Cc1ccc(C)c(N2CCN(C(=O)C3CCCN(S(=O)(=O)c4ccc5c(c4)oc(=O)n5C)C3)CC2)c1 (stereo unspecified) do in these assays?
D1 agonist: inactive; D1 antag: inactive; D1 PAM: inactive; DRD3 agonist: inactive

What do the screens show for `CCc1ccc(NC(=O)C(=O)NCCN2CCN(C(=O)c3ccc(OC)cc3)CC2)cc1`?
D3 antag: inactive; DRD3 agonist: inactive

What do the screens show for `COc1ccc(/C=C(\C#N)C(=O)OCC(=O)NCc2ccccc2)cc1`?
D1 agonist: inactive; D1 antag: inactive; D1 PAM: inactive; D3 antag: inactive; DRD3 agonist: inactive

Results for Cc1ccc2nc(-c3ccc(Cl)c(NC(=O)c4ccc5c(c4)OCCO5)c3)oc2c1 ?
D1 agonist: inactive; D1 antag: inactive; D1 PAM: inactive; DRD3 agonist: inactive

What do the screens show for `Cc1ccc(NC(=O)CNC(C)c2ccccc2)cc1` (stereo unspecified)?
D1 agonist: inactive; D1 antag: inactive; D1 PAM: inactive; D3 antag: inconclusive; DRD3 agonist: inactive

What do the screens show for `COC(=O)c1ccccc1NC(=O)CCCn1c(C)c2cnn(-c3ccccc3)c(=O)c2c1C`?
D1 agonist: inactive; D1 antag: inactive; D1 PAM: inactive; DRD3 agonist: inactive

Results for CC(=O)NC(c1ccco1)c1ccc2cccnc2c1O (stereo unspecified) ?
D1 agonist: inactive; D1 antag: inactive; D1 PAM: inactive; D3 antag: -62; DRD3 agonist: inactive

What do the screens show for `CCc1ccc(NC(=O)c2sc3nc(C)c(C(=O)Nc4ccc(C)cc4C)c(-c4ccco4)c3c2N)cc1`?
D1 agonist: 46; D1 antag: inactive; D1 PAM: inactive; DRD3 agonist: inactive

What do the screens show for `CC(=O)c1cccc(NC(=O)c2nc3ccccc3nc2N2CCCCC2)c1`?
D1 agonist: inactive; D1 antag: inactive; D1 PAM: inactive; DRD3 agonist: inactive

What do the screens show for `OC(CNCc1ccc(Cl)cc1)(c1ccccc1)c1ccc(F)cc1` (stereo unspecified)?
D1 agonist: inactive; D1 antag: inactive; D1 PAM: inactive; D3 antag: inactive; DRD3 agonist: inactive

How did Nc1nc(COc2ccc(F)cc2Cl)nc(N2CCCCC2)n1 do in these assays?
D1 agonist: inactive; D1 antag: -31; D1 PAM: inactive; D3 antag: inactive; DRD3 agonist: inactive

How did O=C(c1ccc(Br)cc1)C(CN1CCOCC1)c1ccccc1 (stereo unspecified) do in these assays?
D1 agonist: inactive; D1 antag: inactive; D1 PAM: inactive; D3 antag: -88; DRD3 agonist: inactive

What do the screens show for `CCOC(=O)CCCn1c(C)nc(=O)c(-c2ccccc2)c1C`?
D1 agonist: inactive; D1 antag: -34; D1 PAM: inactive; D3 antag: inconclusive; DRD3 agonist: inactive

What do the screens show for `Oc1ccc(Cl)cc1CNn1cnnc1`?
D1 agonist: inactive; D1 antag: inactive; D1 PAM: inactive; D3 antag: inactive; DRD3 agonist: inactive

How did Cc1[nH]c2ccccc2c1/C=N/NC(=O)c1cccc(F)c1 do in these assays?
D1 agonist: inactive; D1 antag: -66; D1 PAM: inactive; D3 antag: inconclusive; DRD3 agonist: inactive

How did Cn1c(=O)c2c(ncn2Cc2ccccc2)n(C)c1=O do in these assays?
D1 agonist: inactive; D1 antag: inactive; D1 PAM: inactive; D3 antag: inactive; DRD3 agonist: inactive

Results for COc1cc(/C=C/C(=O)OCC(=O)Nc2ccc3c(c2)OCCO3)ccc1O ?
D1 agonist: inactive; D1 antag: inactive; D1 PAM: inactive; D3 antag: inactive; DRD3 agonist: inactive

How did CCOc1ccc(NC(=O)Cc2ccccc2)c([N+](=O)[O-])c1 do in these assays?
D1 agonist: inactive; D1 antag: inactive; D1 PAM: inactive; D3 antag: inactive; DRD3 agonist: inactive

What do the screens show for `Cc1ccc(CNC(=O)c2ccc(CNc3c(N4CCCC4)c(=O)c3=O)cc2)cc1`?
D1 agonist: inactive; D1 antag: inactive; D3 antag: inactive; DRD3 agonist: inactive

What do the screens show for `Cc1ccc(OCCCCN2CCC(C)CC2)cc1`?
D1 agonist: inactive; D1 antag: inactive; D1 PAM: inactive; D3 antag: inconclusive; DRD3 agonist: inactive

How did CCOc1cc(CNCCc2c[nH]c3ccccc23)cc(Cl)c1OCC(N)=O do in these assays?
D1 agonist: inactive; D1 antag: inactive; D1 PAM: inactive; D3 antag: inconclusive; DRD3 agonist: inactive

Results for COc1ccc(C2=CC(=O)C[C@H](c3ccc(OC)c(OC)c3)C2)cc1 ?
D1 agonist: inactive; D1 PAM: inactive; D3 antag: inactive; DRD3 agonist: inactive
